About 79,000 compounds went through this panel and 15% of them were active in at least one assay; those are over-represented in the sample as a whole. The source made the active and inactive calls. No stated cut-off is given here; in the data, active means growth inhibition above about 70%; inactive means the rest.
Experiment: NCI Yeast Anticancer Drug Screen. Data for the rad50EPP+ strain (AID 151);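 further: 0% = growth of vehicle-treated control cultures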
Conditions: S. cerevisiae rad50 mutant strain, hits give high values
Procedure: Growth inhibition of yeast strains with defined genetic alterations is measured as a screen for potential anti-cancer activity. Selected strains with alterations in DNA damage repair or cell cycle control were exposed to compounds and growth inhibition was measured relative to vehicle treated controls. The strain used in this assay is rad50EPP+

Measured: growth inhibition

Cc1ccc(P(c2ccc(C)cc2)c2ccc(C)cc2)cc1
inactive: at 1.2 µM -7% | at 3.7 µM -10% | at 11.0 µM -12% | at 33.0 µM -23% | at 100.0 µM -34%

CCOc1ccc2ccc3cccnc3c2n1
active: at 100.0 µM 88%
inactive: at 1.2 µM -8% | at 3.7 µM 11% | at 11.0 µM 23% | at 33.0 µM 61%

CC(C)(C)[Si](C)(C)OCC1OC(n2cnc3c(N)ncnc32)C2OC(=S)OC12 (stereo not given)
inactive: at 1.2 µM -5% | at 3.7 µM -6% | at 11.0 µM -3% | at 33.0 µM 3% | at 100.0 µM 8%

S=c1[nH]nc(Cc2ccccc2)c(=S)[nH]1
inactive: at 1.2 µM -22% | at 3.7 µM -10% | at 11.0 µM -11% | at 33.0 µM 16% | at 100.0 µM 48%

CN(C)N=Nc1ccc(NC=O)cc1
inactive: at 1.2 µM 11% | at 3.7 µM 6% | at 11.0 µM 8%
active: at 33.0 µM 86% | at 100.0 µM 98%

CC(=O)O/N=C/c1c2ccccc2cc2ccccc12
inactive: at 1.2 µM 14% | at 3.7 µM 24% | at 11.0 µM 44% | at 33.0 µM 64% | at 100.0 µM 66%

CNc1ccc2[nH]c3ccccc3c2c1
inactive: at 1.2 µM 1% | at 3.7 µM -2% | at 11.0 µM -4% | at 33.0 µM 26% | at 100.0 µM 65%

O=C1C=CC(=O)N1c1ccc(Br)cc1Cl
active: at 1.2 µM 90% | at 3.7 µM 102% | at 11.0 µM 100% | at 33.0 µM 99% | at 100.0 µM 99%

— PubChem BioAssay (NCI)
